Data on 37 compounds can be found in PubChem BioAssay (NCATS).

Several values for one entry are separate records, joined by “and”; a condition that tells them apart may be missing. Identical values can stand only once. Records with an inconclusive call do not appear. Activity calls are given as the source filed them. The call rests on the fitted dose curve; in most records, active means well fitted inhibition curve with a large enough effect; inconclusive means small, poorly fitted or top-dose-only effect; inactive means flat fitted curve, though single readings scatter.
On the % scale 0 is the no-effect control and ±100 the full control effect.

The subject of this test is KB-3-1. Nature of the test: Cytotoxic Profiling of Annotated Libraries Using Quantitative High-Throughput Screening (AID 1296008). Further: nearly all actives have a fitted effect of over 60% in size. The conditions noted are these: Five cell lines viability, CellTiter-Glo ATP luminescence, 48-72 h; max response: active compounds read low. The method, boiled down: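 Cells exposed to compounds for 48 or 72 hr at 37 degrees Celsius. Viability read as ATP-coupled luminescence with CellTiter-Glo after 10 min at room temperature.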
In general terms: In ATP-based viability assays light output follows the ATP content of the culture.
On to `CC1(C)[C@H]2CC[C@]1(C)[C@H](O)C2`, for which the max response was -0.648% (inactive).

Turning to `C=C1CC[C@H](O)CC1=C/C=C1\CCC[C@]2(C)[C@@H]([C@H](C)CC[C@@H](O)C(C)(C)O)CC[C@@H]12`, the max response was 6.41% (inactive).

As for `CC(C)=CCC/C(C)=C/CC/C(C)=C/CC/C=C(\C)CC/C=C(\C)CCC=C(C)C`, the max response is 6.34% (inactive) and -6.32% (inactive).

Consider `CCOc1ccc(S(=O)(=O)O)c2cccnc12`, for which the max response was 5.36% (inactive).

For the compound `CNC(=O)C[C@@H](N)C(=O)N[C@@H](C(=O)N[C@@H]1C(=O)N2[C@@H]1SC(C)(C)[C@@H]2C(=O)O)c1ccc(O)cc1`, the max response is -18.5% (inactive).

Turning to `CCCCCCCCCc1ccc(OCCOCCO)cc1`, the max response is -16.4% (inactive).

Consider `CCN(CC)CCOC(=O)c1cccnc1`, for which the max response was 21.6% (inactive).

As to `CCCCCCCCCCCCCCCC(=O)OC[C@@H](O)[C@H]1OC[C@H](O)[C@H]1O`, the max response is -3.59% (inactive).

On to `CC(C)(Oc1ccc(C2CCCc3ccccc32)cc1)C(=O)O` (configuration not stated), for which the max response is -10.9% (inactive).

For the compound `O=P(O)(O)OC[C@H]1O[C@](O)(COP(=O)(O)O)[C@@H](O)[C@@H]1O`, the max response is 1.63% (inactive).

`NC(N)=NCC1COc2ccccc2O1` (configuration not stated): the max response is -6.36% (inactive).

Consider `CCC(=O)c1ccc2c(c1)N(CCCN1CCN(CCO)CC1)c1ccccc1S2`, for which the max response was -13.4% (inactive).

Take `Cc1ccc(S(=O)(=O)O)cc1C`: the max response is 7.06% (inactive).

Take `C=C1C(CCl)(CCl)C2(Cl)C(Cl)C(Cl)C1(Cl)C2(Cl)Cl` (configuration not stated): the max response was 3.52% (inactive).

With `CO[C@@H]1[C@H](OC(=O)/C=C/C=C/C=C/C=C/C(=O)O)CC[C@]2(CO2)[C@H]1[C@@]1(C)O[C@@H]1CC=C(C)C`, the max response is 2% (inactive).

In the case of `C=CCCCCCCCCC(=O)OC`, the max response was 9.89% (inactive).

Consider `O=C(O)/C=C/c1ccccc1`, for which the max response was 5.56% (inactive).

In the case of `CC(C)[C@@H]1CC[C@@H](C)C[C@H]1OC(=O)c1ccccc1O`, the max response is -4.38% (inactive).

With `CCCCC(O)c1ccccc1` (configuration not stated), the max response is 6.09% (inactive).

In the case of `C=Cc1c(C)c2cc3nc(cc4[nH]c(cc5nc(cc1[nH]2)C(C)=C5CCC(=O)OC)c(CCC(=O)O)c4C)[C@@]1(C)C3=CC=C(C(=O)OC)[C@H]1C(=O)OC`, the max response was -15.7% (inactive).

On to `NC[C@H]1O[C@H](O[C@H]2[C@H](O)[C@@H](O[C@H]3O[C@H](CO)[C@@H](O)[C@H](N)[C@H]3O)[C@H](N)C[C@@H]2N)[C@H](N)C[C@@H]1O`, for which the max response was -4.68% (inactive).

Turning to `CC(=O)N=c1sc(S(N)(=O)=O)nn1C`, the max response is 21.5% (inactive).

As to `CC(/C=C/C=C(\C)C(=O)O[C@@H]1O[C@H](CO[C@@H]2O[C@H](CO)[C@@H](O)[C@H](O)[C@H]2O)[C@@H](O)[C@H](O)[C@H]1O)=C\C=C\C=C(C)\C=C\C=C(/C)C(=O)O[C@@H]1O[C@H](CO[C@@H]2O[C@H](CO)[C@@H](O)[C@H](O)[C@H]2O)[C@@H](O)[C@H](O)[C@H]1O`, the max response is 1.72% (inactive).

Regarding `CN[C@@H]1[C@@H](O)[C@@H](O[C@@H]2[C@@H](O)[C@H](OC3OC(CN)=CCC3N)[C@@H](N)C[C@H]2N)OC[C@]1(C)O` (some centres not stated), the max response is -18.5% (inactive).

Consider `O=C(OC1C[C@@H]2CC3C[C@H](C1)N2CC3=O)c1c[nH]c2ccccc12` (some centres not stated), for which the max response is -14.8% (inactive).

On to `C=C[C@]1(C)C[C@@H](OC(=O)CSCCN(CC)CC)[C@]2(C)[C@H](C)CC[C@]3(CCC(=O)[C@H]32)[C@@H](C)[C@@H]1O`, for which the max response is -8.95% (inactive).

As for `COc1ccc(/C=N/NC(=O)c2ccncc2)c(C(=O)O)c1OC`, the max response was -1.02% (inactive).

For the compound `Nc1ncnc2c1ncn2CCOCP(=O)(O)O`, the max response is -6.33% (inactive).

Regarding `OC/C=C/c1ccccc1`, the max response was -5.63% (inactive).

For the compound `CN(C)CCOc1ccc(/C(=C(/CCCl)c2ccccc2)c2ccccc2)cc1`, the max response is -3.21% (inactive).

`N[C@H](CC(=O)O)C(=O)O`: the max response was 11.5% (inactive).

On to `CC[C@H](CC[C@@H](C)[C@H]1CC[C@H]2[C@@H]3CC=C4C[C@@H](O)CC[C@]4(C)[C@H]3CC[C@]12C)C(C)C`, for which the max response is -4.33% (inactive).

Consider `Nc1nc2c(c(=O)[nH]1)N(C=O)C(CNc1ccc(C(=O)N[C@@H](CCC(=O)O)C(=O)O)cc1)CN2` (some centres not stated), for which the max response is 0.559% (inactive).

For the compound `COC(=O)c1ccccc1O`, the max response is -4.17% (inactive).

Take `Cn1nnnc1SCC1=C(C(=O)O)N2C(=O)[C@@H](NC(=O)[C@H](O)c3ccccc3)[C@H]2SC1`: the max response was 8.48% (inactive).

As to `C[C@@H]1O[C@@H]1P(=O)(O)O`, the max response was -3.35% (inactive).

With `COc1ccc([C@@H]2CC(=O)c3c(O)cc(O[C@@H]4O[C@H](CO[C@@H]5O[C@@H](C)[C@H](O)[C@@H](O)[C@H]5O)[C@@H](O)[C@H](O)[C@H]4O)cc3O2)cc1O`, the max response was -3.21% (inactive).
